Laboratory results taken from PubChem BioAssay (EPA / NIEHS).
The source made the active and inactive calls. The calls were made as follows: active = hit-call score of the fitted dose curve at least 0.9, where 1 is the maximum; inactive = score below 0.9.

Legend:
Settings in all cases: mRNA level, 48 h; actives raise or lower the signal
[1] = read-out: Cyclin D2 (CCND2), CCND2 (gene 894); experiment: LTEA_HepaRG_CCND2: Life Technologies and Expression Analysis (LTEA) Assay for Cyclin D2 (CCND2) using HepaRG (AID 2283449);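 also: CCND2 transcript measured by TaqMan qRT-PCR and normalised to three housekeeping genes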
Outline: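 Chemicals in 0.5% DMSO, eight half-log concentrations from 100 uM top, were applied in duplicate for 48 h to human HepaRG cells in serum-free induction medium. CCND2 mRNA by TaqMan qRT-PCR, normalised to ACTB/GAPDH/POLR2A; bidirectional fit versus DMSO.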

[2] = read-out: Cyclin Dependent Kinase Inhibitor 1A (CDKN1A), CDKN1A (gene 1026); experiment: LTEA_HepaRG_CDKN1A: Life Technologies and Expression Analysis (LTEA) Assay for Cyclin Dependent Kinase Inhibitor 1A (CDKN1A) using HepaRG (AID 2283450)
Outline: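 Gain or loss of CDKN1A transcript is scored by bidirectional fitting against 0.5% DMSO vehicle. Human HepaRG cultures receive chemicals for 48 h across an 8-point series peaking at 100 uM; expression comes from qRT-PCR.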

[3] = read-out: Cyclin D1 (CCND1), CCND1 (gene 595); experiment: LTEA_HepaRG_CCND1: Life Technologies and Expression Analysis (LTEA) Assay for Cyclin D1 (CCND1) using HepaRG (AID 2283451)
Outline: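 Expression change is measured by qRT-PCR in HepaRG cells after 48 h treatment across eight concentrations topping at 100 uM, with duplicate wells and DMSO (0.5%) serving as baseline for bidirectional fitting.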

[4] = read-out: catalase (CAT), CAT (gene 847); experiment: LTEA_HepaRG_CAT: Life Technologies and Expression Analysis (LTEA) Assay for catalase (CAT) using HepaRG (AID 2283452);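 as to AC50: TaqMan qRT-PCR signal normalized to ACTB GAPDH and POLR2A housekeeping genes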
Outline: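 HepaRG cells in serum-free induction medium, 0.5% DMSO vehicle, exposed 48 h in duplicate over 8 half-log concentrations from 100 uM. CAT mRNA measured by qRT-PCR, normalized to ACTB, GAPDH, POLR2A; bidirectional fit versus DMSO.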

[5] = read-out: Cytochrome P450 (CYP1A1), CYP1A1 (gene 1543); experiment: LTEA_HepaRG_CYP1A1: Life Technologies and Expression Analysis (LTEA) Assay for Cytochrome P450 (CYP1A1) using HepaRG (AID 2283454)
Outline: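 Using HepaRG cultures with 0.5% DMSO as vehicle, eight-concentration exposures (max 100 uM) lasted 48 h. Transcript levels were measured by TaqMan qRT-PCR and normalized to ACTB, GAPDH and POLR2A.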

[6] = read-out: CFLAR gene, CFLAR (gene 8837); experiment: LTEA_HepaRG_CFLAR: Life Technologies and Expression Analysis (LTEA) Assay for CFLAR gene using HepaRG (AID 2283455)
Outline: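 Differentiated HepaRG cells in serum-free induction medium were exposed 48 h in duplicate to eight half-log concentrations up to 100 uM in 0.5% DMSO; mRNA measured by TaqMan qRT-PCR, normalized to ACTB, GAPDH, POLR2A; bidirectional fitting versus DMSO.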

[7] = read-out: Forkhead box O1 (FOXO1), FOXO1 (gene 2308); experiment: LTEA_HepaRG_FOXO1: Life Technologies and Expression Analysis (LTEA) Assay for Forkhead box O1 (FOXO1) using HepaRG (AID 2283456)
Outline: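 Differentiated HepaRG cells, in serum-free induction medium with 0.5% DMSO, exposed 48 h in duplicate to 8-point half-log series from 100 uM. FOXO1 mRNA measured by TaqMan qRT-PCR, normalized to ACTB, GAPDH, POLR2A; bidirectional fit versus DMSO.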

[8] = read-out: growth arrest and DNA damage 45 (GADD45A), GADD45A (gene 1647); experiment: LTEA_HepaRG_GADD45A: Life Technologies and Expression Analysis (LTEA) Assay for growth arrest and DNA damage 45 (GADD45A) using HepaRG (AID 2283458)
Outline: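 Differentiated HepaRG cells were exposed in duplicate for 48 h in serum-free induction medium to 8-point half-log concentrations up to 100 uM in 0.5% DMSO. GADD45A mRNA was measured by TaqMan qRT-PCR, normalized to ACTB, GAPDH and POLR2A, with bidirectional fitting versus DMSO.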

[9] = read-out: Forkhead box O3 (FOXO3), FOXO3 (gene 2309); experiment: LTEA_HepaRG_FOXO3: Life Technologies and Expression Analysis (LTEA) Assay for Forkhead box O3 (FOXO3) using HepaRG (AID 2283459)
Outline: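 Differentiated human HepaRG cells, 48 h post-plating, exposed in duplicate for 48 h in serum-free induction medium; 8-point half-log series from 100 uM in 0.5% DMSO. FOXO3 mRNA by TaqMan qRT-PCR, normalized to ACTB/GAPDH/POLR2A; bidirectional fit versus DMSO.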

[10] = read-out: ABC Transporter (ABCB1), ABCB1 (gene 5243); experiment: LTEA_HepaRG_ABCB1: Life Technologies and Expression Analysis (LTEA) Assay for ABC Transporter (ABCB1) using HepaRG (AID 2283460)
Outline: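 HepaRG cells exposed in duplicate for 48 h in serum-free induction medium to eight half-log concentrations up to 100 uM in 0.5% DMSO. ABCB1 mRNA quantified by qRT-PCR, normalised to ACTB, GAPDH and POLR2A; fitted bidirectionally versus DMSO.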

[11] = read-out: growth arrest and DNA damage 45 (GADD45B), GADD45B (gene 4616); experiment: LTEA_HepaRG_GADD45B: Life Technologies and Expression Analysis (LTEA) Assay for growth arrest and DNA damage 45 (GADD45B) using HepaRG (AID 2283461)
Outline: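 Human HepaRG monolayers receive chemicals for 48 h at eight half-log concentrations, highest 100 uM, in 0.5% DMSO. Expression is measured by TaqMan qRT-PCR and normalized to ACTB, GAPDH and POLR2A.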

[12] = read-out: ABC Transporter (ABCB11), ABCB11 (gene 8647); experiment: LTEA_HepaRG_ABCB11: Life Technologies and Expression Analysis (LTEA) Assay for ABC Transporter (ABCB11) using HepaRG (AID 2283463)
Outline: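 Differentiated human HepaRG cells in serum-free induction medium, dosed in duplicate for 48 h. Eight-point half-log series from 100 uM in 0.5% DMSO; ABCB11 mRNA by qRT-PCR, normalized to ACTB, GAPDH, POLR2A, fitted bidirectionally versus DMSO.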

[13] = read-out: ABC Transporter (ABCC2), ABCC2 (gene 1244); experiment: LTEA_HepaRG_ABCC2: Life Technologies and Expression Analysis (LTEA) Assay for ABC Transporter (ABCC2) using HepaRG (AID 2283464)
Outline: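 After plating and 48 h culture, HepaRG medium is replaced with serum-free induction medium and chemicals are added (8 concentrations, max 100 uM, 0.5% DMSO) for 48 h. Total RNA then undergoes qRT-PCR for ABCC2 with housekeeping normalization.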

[14] = read-out: Broad substrate specificity ATP-binding cassette transporter ABCG2 (Homo sapiens) (UniProt Q9UNQ0); experiment: LTEA_HepaRG_ABCG2: Life Technologies and Expression Analysis (LTEA) Assay for ABC Transporter (ABCG2) using HepaRG (AID 2283465)
Outline: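 Differentiated HepaRG cells were exposed for 48 h in serum-free induction medium to 8 half-log concentrations, top 100 uM, in 0.5% DMSO. ABCG2 mRNA was measured by qRT-PCR, normalized to ACTB, GAPDH and POLR2A, with bidirectional fitting versus DMSO.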

[15] = read-out: ATP-citrate lyase (ACLY), ACLY (gene 47); experiment: LTEA_HepaRG_ACLY: Life Technologies and Expression Analysis (LTEA) Assay for ATP-citrate lyase (ACLY) using HepaRG (AID 2283466)
Outline: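 Differentiated HepaRG cells exposed 48 h in serum-free induction medium to eight half-log concentrations up to 100 uM in 0.5% DMSO, duplicates. Transcript measured by Fluidigm TaqMan qRT-PCR, normalized to ACTB, GAPDH, POLR2A; bidirectional fit versus DMSO.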

[16] = read-out: Peroxisomal acyl-coenzyme A oxidase 1 (ACOX1) gene, ACOX1 (gene 51); experiment: LTEA_HepaRG_ACOX1: Life Technologies and Expression Analysis (LTEA) Assay for Peroxisomal acyl-coenzyme A oxidase 1 (ACOX1) gene using HepaRG (AID 2283467)
Outline: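 HepaRG cells, plated 48 h then switched to serum-free induction medium, were exposed in duplicate for 48 h to 8-point half-log concentrations up to 100 uM in 0.5% DMSO. ACOX1 mRNA was measured by qRT-PCR, normalized to ACTB/GAPDH/POLR2A, and fitted bidirectionally versus DMSO.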

[17] = read-out: Alkaline Phosphatase, Placental (ALPP) gene, ALPP (gene 250); experiment: LTEA_HepaRG_ALPP: Life Technologies and Expression Analysis (LTEA) Assay for Alkaline Phosphatase, Placental (ALPP) gene using HepaRG (AID 2283468)
Outline: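 Using human liver HepaRG cells, chemicals are tested in duplicate over 48 h at half-log concentrations topping at 100 uM; phenobarbital 1 mM serves as induction control. ALPP mRNA change by qRT-PCR, bidirectional fit against vehicle.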

[18] = read-out: Bcl-2 (BAD) gene, BAD (gene 572); experiment: LTEA_HepaRG_BAD: Life Technologies and Expression Analysis (LTEA) Assay for Bcl-2 (BAD) gene using HepaRG (AID 2283469)
Outline: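 Differentiated HepaRG cells were exposed in duplicate in 0.5% DMSO for 48 h to eight-point half-log concentrations up to 100 uM. BAD mRNA was measured by Fluidigm TaqMan qRT-PCR, normalized to ACTB, GAPDH and POLR2A, and fitted bidirectionally against DMSO.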

[19] = read-out: adenosine kinase (ADK) gene, ADK (gene 132); experiment: LTEA_HepaRG_ADK: Life Technologies and Expression Analysis (LTEA) Assay for adenosine kinase (ADK) gene using HepaRG (AID 2283471)
Outline: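 Differentiated HepaRG cells dosed 48 h in serum-free induction medium, 0.5% DMSO vehicle, eight half-log concentrations from 100 uM, in duplicate. ADK mRNA by TaqMan qRT-PCR normalised to ACTB, GAPDH, POLR2A; bidirectional fit versus DMSO.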

Measured: AC50

Sequence of Broad substrate specificity ATP-binding cassette transporter ABCG2 (Homo sapiens) (Q9UNQ0 whole entry, looked up): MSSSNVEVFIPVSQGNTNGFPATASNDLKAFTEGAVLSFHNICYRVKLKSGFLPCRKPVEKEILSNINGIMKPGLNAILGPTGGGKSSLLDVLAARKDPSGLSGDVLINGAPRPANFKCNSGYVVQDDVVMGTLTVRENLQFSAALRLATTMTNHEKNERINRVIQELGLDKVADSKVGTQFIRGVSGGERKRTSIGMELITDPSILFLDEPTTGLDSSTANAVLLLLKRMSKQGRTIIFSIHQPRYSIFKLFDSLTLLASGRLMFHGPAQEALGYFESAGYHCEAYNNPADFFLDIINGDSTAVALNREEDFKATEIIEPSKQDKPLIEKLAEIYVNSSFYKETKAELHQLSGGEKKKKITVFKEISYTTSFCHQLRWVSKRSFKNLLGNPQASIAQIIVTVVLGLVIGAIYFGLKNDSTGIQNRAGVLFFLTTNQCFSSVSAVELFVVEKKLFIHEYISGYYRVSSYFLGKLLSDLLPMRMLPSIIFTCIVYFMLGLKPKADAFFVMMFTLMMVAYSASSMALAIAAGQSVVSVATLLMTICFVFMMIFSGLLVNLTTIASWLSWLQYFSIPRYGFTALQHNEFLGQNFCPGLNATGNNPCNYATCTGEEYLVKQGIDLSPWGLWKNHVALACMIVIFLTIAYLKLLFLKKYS

O=C(O)C(F)(F)C(F)(F)C(F)(F)C(F)(F)C(F)(F)C(F)(F)C(F)(F)C(F)(F)C(F)(F)C(F)(F)F
active: [9] 47.8 µM | [12] 13.7 µM
inactive: [1] | [2] | [3] | [4] | [5] | [6] | [7] | [8] | [10] | [11] | [13] | [14] | [15] | [16] | [17] | [18] | [19]

ClCC(Cl)CCl
inactive: [1] | [2] | [3] | [4] | [5] | [6] | [7] | [8] | [9] | [10] | [11] | [12] | [13] | [14] | [15] | [16] | [17] | [18] | [19]

CC(C)(OO)c1ccccc1
active: [5] 65.7 µM
inactive: [1] | [2] | [3] | [4] | [6] | [7] | [8] | [9] | [10] | [11] | [12] | [13] | [14] | [15] | [16] | [17] | [18] | [19]

Oc1cccc2cccnc12
inactive: [1] | [2] | [3] | [4] | [5] | [6] | [7] | [8] | [9] | [10] | [11] | [12] | [13] | [14] | [15] | [16] | [17] | [18] | [19]

O=c1[nH]c(=O)[nH]c(=O)[nH]1
inactive: [1] | [2] | [3] | [4] | [5] | [6] | [7] | [8] | [9] | [10] | [11] | [12] | [13] | [14] | [15] | [16] | [17] | [18] | [19]

CC(C)(C)CC(C)(C)c1ccc(O)cc1
active: [4] 2.44 µM | [5] 81.5 µM | [8] 81.5 µM
inactive: [2] | [3] | [6] | [7] | [9] | [10] | [11] | [12] | [13] | [14] | [15] | [16] | [17] | [18] | [19]

NC(=O)O
inactive: [2] | [3] | [4] | [5] | [6] | [7] | [8] | [9] | [10] | [11] | [12] | [13] | [14] | [15] | [16] | [17] | [18] | [19]

Cc1ccccc1N
inactive: [1] | [2] | [3] | [4] | [5] | [6] | [7] | [8] | [9] | [10] | [11] | [12] | [13] | [14] | [15] | [16] | [17] | [18] | [19]
